A selection: hits, their analogues and other compounds. The true share with any hit is near 14%.
FBPA Giardia inh = inhibitors of Giardia lamblia fructose-1,6-bisphosphate aldolase; hit rate 0.71% among 290,000; purified Giardia FBPA; Potency, µM (top dose mostly 59.6 µM), usual class: inhibitors; AID 2451; A8B2U2; also: nearly all actives have a fitted effect of over 55% in size
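40 nM FBPA preincubated 10 min at RT with compound (up to 57.5 uM final), then substrate plus GAPDH/TPI/NAD/arsenate coupling and diaphorase/resazurin added. Fluorescence read after 20 min at RT, 525/598 nm.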
Shiga toxin inh = inhibitors of Shiga toxin in Vero cells | Vero cells, Shiga toxin protein synthesis inhibition reporter | inhibition, % at 38.7 µM | hit rate 9.2% among 290,000 | AID 2315; in the data active = inhibition mostly above about 28%, no sharp cut-off; inactive = mostly below about 43%
Cycloheximide cs = affects cycloheximide protein synthesis inhibition readout, counter-screen. cell reporter, cycloheximide protein synthesis inhibition counterscreen. max response, %. hit rate 12% among 300,000; in the data active = max response mostly above about 13%, no sharp cut-off; inactive = mostly below about 14%; also: read at 38.3 µM for the half of the compounds with a filed dose
LmPK inhibitor = LmPK (Leishmania mexicana) enzyme inhibition; Q27686; purified LmPK, Kinase-Glo ATP luminescence, 1 h; Potency, µM (highest dose often 57.5 µM), most hits filed as inhibitors; hit rate 0.37% among 290,000
Target sequence (Q27686 whole entry, looked up): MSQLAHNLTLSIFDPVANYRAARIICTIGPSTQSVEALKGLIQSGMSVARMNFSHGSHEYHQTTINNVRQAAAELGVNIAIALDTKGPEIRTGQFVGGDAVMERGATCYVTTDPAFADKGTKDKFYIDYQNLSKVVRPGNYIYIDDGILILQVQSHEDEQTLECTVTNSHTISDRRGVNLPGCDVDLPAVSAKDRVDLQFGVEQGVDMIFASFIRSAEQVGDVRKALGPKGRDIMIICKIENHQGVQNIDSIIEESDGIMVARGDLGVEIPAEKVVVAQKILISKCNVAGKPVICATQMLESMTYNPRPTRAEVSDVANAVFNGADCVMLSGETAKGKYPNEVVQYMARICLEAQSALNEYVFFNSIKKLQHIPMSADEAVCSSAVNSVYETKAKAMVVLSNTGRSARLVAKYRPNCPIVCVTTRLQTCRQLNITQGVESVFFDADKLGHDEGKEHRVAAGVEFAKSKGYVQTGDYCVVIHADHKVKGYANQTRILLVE
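0.1 nM LmPK, 0.5 mM PEP, 0.1 mM ADP; 50 mM imidazole pH 7.2, 7 mM MgCl2, 50 mM KCl; 1 h RT. Kinase-Glo luminescence readout, normalized to no-enzyme (full inhibition) and uninhibited wells.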
NS1 function inh = blocks influenza NS1 protein function; hit rate 0.4% among 270,000; Potency, µM (series often up to 46.1 µM); calls by dose curve; also: actives are rising curves; nearly all actives have a fitted effect of over 50% in size
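Read-out: OD600 growth recovery of NS1-expressing budding yeast. Cells grown overnight at 30C in -URA glucose medium, washed, resuspended and diluted 1:100 in 2% galactose assay medium, pH 6.0. Same strain lacking NS1 served as positive control.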
Hits are given with their value; i = inactive; ? = inconclusive; nt = no result shown; [ ] = another dose, or the depositor's remark. Unless noted, calls follow the shape of the dose curve; as a rule, active = well fitted curve in the direction sought with a large enough effect; inconclusive = small, poorly fitted or top-dose-only effect, or another doubt; inactive = no such curve, though single readings can be large; an effect the other way counts as inactive or inconclusive.

SMILES	FBPA Giardia inh	Shiga toxin inh	Cycloheximide cs	LmPK inhibitor	NS1 function inh
Cc1cccc(-c2noc(-c3ccc4c(c3)OCO4)n2)c1	i	i	i	i	i
CC(C)(C)N1C(=O)[C@H]2[C@H]3[C@H](O)[C@H](O)C/C(=N/OCc4ccccc4)[C@@H]3CC[C@@H]2C1=O	i[12.9 µM]	nt	nt	nt	nt
CN(C)CCNC(=S)Nc1ccc(Cl)cc1Cl	i	i	23	i	i
CCCCc1ccc(NC(=S)N2CCCC(C)C2)cc1 (centres undefined)	i	41	21	i	i
CCOc1ccc(N2Cc3ncccc3C2=O)cc1	i	137	47	?	i
O=C(c1cc(-c2ccccc2)on1)N1CCN(c2ccccc2)CC1	i	i	i	i	i
C=C(C)CC1(c2ccccc2)Oc2ccccc2-c2nc3cc(Cl)c(Cl)cc3nc21 (centres undefined)	i[12.9 µM]	nt	nt	nt	nt
N/C(=N\OC(=O)c1ccoc1)c1ccc(Br)cc1	i	90	74	i	i
COc1cccc2sc(N(C)c3ccccc3)nc12	i	i	61	?	i
COc1cc(C(=O)ON=C2C=C(C)C(=O)C(C)=C2)cc(OC)c1OC	?	i	i	i	i
COC(=O)CN1C(=O)S/C(=C/c2ccc(N3CCCCC3)o2)C1=O	?	i	i	i	i
N/C(=N\OC(=O)c1ccc(Br)o1)c1cccnc1	i	103	35	i	nt
COc1cc(NC(=O)COc2cc(O)c3c(c2)OC(C)(C)CC3=O)cc(OC)c1	i	i	i	i	i
Cc1cccc(OCC(=O)N2CCc3ccccc3C2)c1	i	33	27	i	i
O=C(Nc1sc2c(c1C(=O)O)CCC2)c1cccc(Cl)c1	i	70	44	i	i
COc1ccc(CCNC(=O)c2ccc(CN3CCOCC3)cc2)cc1	i	i	i	i	i
O=C(N/N=C\c1ccc(Cl)s1)c1cccs1	i	i	43	i	i
N#C/C(C(=O)N1CCCCC1)=C1/N=C(N)c2ccccc21	i	i	16	i	i
COc1cccc(-c2ccc3ncnc(NC4CC4)c3c2)c1	i	nt	nt	nt	nt
CCOC(=O)N1CCN(C(=O)CCCn2nc(C)c3sc4ccccc4c3c2=O)CC1	i[12.9 µM]	68	i	i	i
CCOC(=O)c1ccc(NC(=O)c2ccc3c(c2)OCO3)cc1	i	i	19	i	i
O=C(NCCc1ccccc1)c1ccccc1NC(=O)C1CC=CCC1C(=O)O (centres undefined)	i	70	61	i	i
S=C(Nc1ccc(Cl)cc1)N1CCCCC1	i	i	13	i	i
CCCCCCNC(=O)N[C@H](C(=O)NCCC[C@H]1CN2C(=NC[C@H]2C)N1CCC(c1ccccc1)c1ccccc1)C(C)O (some centres undefined)	?	i	i	i	i
Cc1nn2cc(-c3ccc(Cl)cc3)nc2s1	i	112	59	i	i
SMILES	FBPA Giardia inh	Shiga toxin inh	Cycloheximide cs	LmPK inhibitor	NS1 function inh
O=S(=O)(c1cc(F)ccc1F)N1CCN(c2ncccn2)CC1	i	i	i	i	i
COC(=O)c1ccc(OCC(O)Cn2nnc3ccccc32)cc1 (centres undefined)	i	i	i	i	i
Oc1sc(C=Nc2ccccc2)c2ccccc12	i	80	68	i	i
Cc1ccc(NC(=O)c2cc(-c3ccccc3)n[nH]2)cc1	i	48.9	39.5	i	i
O=C(c1cccc(-c2ccc(O)cc2)c1)N1CCOCC1	i	i	13.2	i	i
O=C(COC(=O)c1cnccn1)NCCc1ccccc1	i	i	i	i	i
Cc1csc(SCC(=O)Nc2nc(-c3ccccc3)cs2)n1	i	i	13	i	i
O=C(NCCCCCCNC(=O)OC1CCS(=O)(=O)C1)OC1CCS(=O)(=O)C1 (centres undefined)	i	i	i	i	i
O=c1c(-c2ccc(O)cc2)coc2cc(OC3OC(CO)C(O)C(O)C3O)cc(O)c12 (centres undefined)	i	68	22	i	i
Cc1cc(=O)[nH]c(/N=C(\N)Nc2ccc(Cl)cc2)n1	nt	nt	nt	nt	i
CCN(C(=O)c1ccccc1F)c1nc(-c2ccc(OC)cc2)cs1	i	50.5	43.9	i	i
COc1ccc(-n2c(SCCNCCO)nc3sc4c(c3c2=O)CCCC4)cc1	i	i	i	i	i
CCOc1ccc(CN(CCC#N)C(=S)NC(=O)c2ccccc2)cc1	i	i	i	?	i
O=C(C1CCC(=O)N(C2CCCC2)C1)N1CCN(Cc2cccc(F)c2)CC1 (centres undefined)	i	i	i	i	i
CC(C)(C)n1nc2c(c1NC(=O)c1ccc([N+](=O)[O-])cc1)CS(=O)(=O)C2	i	i	i	i	i

Screening results: PubChem, National Center for Advancing Translational Sciences (NCATS)
